In the library only some 1.3% were active in any assay of this set; here they are far more common.
CRFR2-BP ag = agonists of CRF-BP/CRF-R2 complex, primary screen, cell-based, HEK293, calcium dye fluorescence, uHTS | CRF-binding protein / CRF receptor 2 complex (human) | calcium dye fluorescence (FLIPR); percent of saturating CRF peptide response | activation, % at 13.2 µM | 350,000 tested, 0.46% active | AID 588473, 2011;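 active means activation of at least 50%, plus an integration ratio under a set limit after plate pattern correction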
RTF Ca sens inh = cardiac RTF calcium sensitivity inhibitors, primary screen, biochemical, IANBD-TnC fluorescence, EC70 calcium | IANBD-labeled cardiac RTF, Ca2+ fluorescence | inhibition, % at 7.15 µM | 340,000 tested, 0.12% active;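 active means inhibition above the mean inhibition of all tested compounds plus 3 SD, cut at about 17% in these data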;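 further: assay run at fixed EC70 calcium of 1.6 mM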
RTF Ca sens act = cardiac RTF calcium sensitivity activators, primary screen, biochemical, IANBD-TnC fluorescence, EC20 calcium | activation, % at 7.2 µM | IANBD-labeled TnC RTF fluorescence at EC20 calcium; 0% EC20 calcium, 100% full calcium | Troponin I, cardiac muscle (Homo sapiens) + Troponin T, cardiac muscle (Homo sapiens) + … | 340,000 tested, 0.24% active | AID 493008, 2010;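 active means activation above the mean over all tested compounds plus 3 SD, cut at about 30% in these data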;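 further: rise in fluorescence read as greater calcium sensitivity of cardiac thin filaments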
CRFBP-R2 block = antagonists of CRF-BP/CRF-R2 complex, primary screen, cell-based, HEK293, calcium dye fluorescence, uHTS; CRF-induced calcium fluorescence; inhibition, % at 11.8 µM; 350,000 tested, 0.59% active;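 active means inhibition of the ligand-induced calcium signal above about 50% at the single tested concentration, limit read from the data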
Hits are given with their value; n = inactive; x = not tested or not shown.

SMILES | CRFR2-BP ag | RTF Ca sens inh | RTF Ca sens act | CRFBP-R2 block
COC(=O)C12CCc3c(ccc4cc(OC)ccc34)C1=CC(=O)C2 (stereo unspecified) | n | n | n | 60.5
CCOc1ccc(N2C(=O)/C(=C/c3ccc(C)o3)C(=O)NC2=S)cc1 | n | n | n | n
O=[N+]([O-])c1ccccc1Cl | n | n | n | n
O=c1oc2ccccc2c(O)c1C(c1ccc([N+](=O)[O-])cc1)c1c(O)c2ccccc2oc1=O | n | n | n | 82.2
CCN(CC)c1ccc(N=Cc2c(O)n(CCc3ccc(OC)c(OC)c3)c(=O)[nH]c2=O)cc1 | 127.4 | n | n | n
CCNC(=O)NC(=O)C(C)OC(=O)c1c(C)nn(Cc2ccccc2Cl)c1Cl (stereo unspecified) | n | n | n | n
O=c1[nH]c(O)c(/C=C2/C=CC(c3cc(Cl)ccc3Cl)=N2)c(=O)[nH]1 | 102.7 | n | n | n
CCCNC(=O)N1[C@H]2CC[C@@H]1C(C(=O)OC)=C(c1ccc(OC)c(OC)c1)C2 | n | n | n | n
CN1CCN(c2ccc([N+](=O)[O-])c3no[n+]([O-])c23)CC1 | n | n | 281.9 | n
CC(C)CN1CCN(Cc2ccc(F)cc2Cl)CC1CCO (stereo unspecified) | n | n | n | n
COc1ccccc1N1CCN(Cc2ccccc2)CC1 | n | n | n | n
O=Cc1c(C(=O)O)n(Cc2ccccc2F)c2ccccc12 | n | n | n | n
Cn1c(O)c(C=NCCN2CCOCC2)c(=O)[nH]c1=S | n | n | n | n
COc1ccccc1N1CCN(Cc2c(F)cccc2Cl)CC1 | n | n | n | 60.5
CC(C)c1ccc(C(c2c(O)c3ccccc3oc2=O)c2c(O)c3ccccc3oc2=O)cc1 | n | x | x | 64.3
CC1(C)OC(c2ccccc2)=C/C(=C/C=C2C(=O)NC(=O)NC2=O)O1 | n | n | 110.0 | n
O=C1NC(=O)C(=Cc2ccc(Sc3ccccc3)o2)C(=O)N1 | n | n | n | n
C#CCN1C(=O)C2(C(C#N)=C(N)OC(C)=C2C(=O)OCc2ccccc2)c2ccccc21 (stereo unspecified) | n | n | n | n
Cc1nn(Cc2ccccc2)c(Cl)c1C(=O)Nc1ccc(OC(F)(F)F)cc1 | n | n | n | n
CC(C)C[C@H]1C(=O)N2CCC[C@H]2[C@]2(O)O[C@](NC(=O)[C@@H]3C=C4c5cccc6[nH]cc(c56)C[C@H]4N(C)C3)(C(C)C)C(=O)N12 | n | n | 66.8 | n
Cc1ccc(/C=C2\C(=O)NC(=S)N(c3cccc(F)c3)C2=O)o1 | n | n | n | n
CN1C(=O)/C(=C\c2ccc(N3CCCCC3)o2)C(=O)NC1=S | 130.1 | n | 55.1 | n
Cc1ccccc1-n1c(-c2ccc([N+](=O)[O-])cc2)nc2ccccc2c1=O | n | n | n | n
Cn1cc(/C=C2\C(=O)NC(=O)N(c3ccccc3)C2=O)c2ccccc21 | 114.5 | n | n | n
COc1ccccc1-n1c(O)c(/C=C2\C=Nc3ccccc32)c(=O)[nH]c1=O | n | n | n | n
SMILES | CRFR2-BP ag | RTF Ca sens inh | RTF Ca sens act | CRFBP-R2 block
CNP(=O)(Oc1ccccc1)OC12CC3CC(CC(C3)C1)C2 (stereo unspecified) | n | n | n | 78.4
COC(=O)C1=C(c2c(C)noc2C)C[C@@H]2CC[C@H]1N2C(=O)NCCO | n | n | n | n
O=C(C(=C1N(Cc2ccc(Cl)nc2)CCN1Cc1ccc(Cl)nc1)[N+](=O)[O-])C(Cl)Cl | 148.0 | n | n | n
Cc1c(C(c2ccc(F)cc2)c2c(O)c3ccccc3oc2=O)c(=O)n(-c2ccccc2)n1C (stereo unspecified) | n | n | n | n
CCC(CO)NC(=O)C1C=C2c3cccc4[nH]cc(c34)CC2N(C)C1 (stereo unspecified) | n | n | n | n
O=C1NC(=O)N(Cc2ccc(F)cc2)C(=O)/C1=C\c1ccoc1 | n | n | n | n
CC1=Nc2ccccc2/C1=C/c1c(O)[nH]c(=O)[nH]c1=O | n | n | n | n
CCN(CCO)c1ccc(N=Cc2c(O)n(C)c(=S)[nH]c2=O)cc1 | 87.0 | x | x | n
COc1cccc(-n2c(O)c(C=NCCN3CCOCC3)c(=O)[nH]c2=O)c1 | n | n | n | n
CCOC(=O)Cn1cc(C=C2C(=O)N(C)C(=O)N(C)C2=O)c2ccccc21 | 66.1 | n | n | n
CCCNC(=O)N1[C@H]2CC[C@@H]1C(C(=O)OC)=C(c1c(C)noc1C)C2 | n | n | n | n
Cc1ccc(C)c(Cn2c(C(=O)O)c(C=O)c3ccccc32)c1 | n | n | 85.9 | n
CCCCC1C(=O)NC(=S)N(C)C1=O (stereo unspecified) | n | n | n | n

Source: PubChem (several laboratories)
